Most compounds without a hit are left out; they make up all but 2.3% or so of the library.
TDP-43 yeast inh: inhibitors of TDP-43 toxicity in yeast. hit rate 1.8% among 410,000. AID 652104. Potency, µM (doses to about 46.1 µM), for inactives: top-dose growth rescue (activation), hits mostly activators. TDP-43 expressing yeast growth rescue, BacTiter-Glo, 24 h; also: potency is read from the fitted curve at half-maximal effect; % of control where 0% means no effect; nearly all actives have a fitted effect of over 50% in size
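Cell-based yeast growth screen: TDP-43 expression induced in galactose, inoculum OD600=0.02 after raffinose pregrowth to mid-log. Read-out BacTiter-Glo luminescence at 24 hr, 30 deg C; inhibition of toxicity seen as signal increase.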
Abeta rescue: A-beta toxicity reversal in yeast | yeast expressing A-beta42, growth rescue, OD600, 48 h; response scale: 0% DMSO, 100% iron-clioquinol control | hit rate 0.063% among 410,000 | Potency, µM (top dose mostly 46.1 µM), hits mostly activators; also: potency is read from the fitted curve at half-maximal effect; nearly all actives have a fitted effect of over 55% in size
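Yeast growth medium received pinned compounds, then yeast cells expressing toxic A-beta were added; plates incubated at 30 C for 48 hr. Growth read as absorbance at 600 nm, normalized to DMSO and equimolar FeCl3 plus clioquinol controls.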
FUS yeast rescue: FUS proteinopathy suppression in yeast | AID 1347120 | Potency, µM (titrated, usually from 76.6 µM), most hits filed as activators | hit rate 0.24% among 390,000 | S. cerevisiae FUS-expressing, growth rescue, OD600, 24 h;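 also: potency is read from the fitted curve at half-maximal effect; plate controls were DMSO vehicle for no effect and reference control for full effect; nearly all actives have a fitted effect of over 55% in size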
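Steps: raffinose overnight preculture; dilution to OD 0.005 in 2% galactose minimal medium; compound addition (concentration series); 24hr at 30C, 99% humidity; absorbance read at 600 nm.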
pAkt inh: blocks phosphorylation of Akt; Neuro2A IGF-stimulated pAkt S473 HTRF, 20 min; hits give low values; activity change, % for hits at 50 µM; hit rate 0.32% among 360,000; AID 651550; in the data active = activity change below about -80%; inconclusive = mostly about -51% to -80%; also: % is scaled to controls: 0 for no effect and ±100 for the full control effect
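Neuro2A cells (4,500/well, DMEM with 0.5% FBS) were treated with compound at a single 50 µM final concentration, stimulated with 6 nM IGF for 20 min at 37 °C, and lysed. Phospho-Akt Ser473 was read by HTRF as 665/615 ratio ×10^4.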
aSyn yeast inh: rescues yeast growth from alpha-synuclein toxicity. Yeast expressing alpha-synuclein, growth rescue, BacTiter-Glo, 24 h. Potency, µM (titrated, usually from 46.1 µM), for the others: top-dose growth rescue (activation), usual class: activators. hit rate 0.14% among 370,000. AID 652106; also: potency is read from the fitted curve at half-maximal effect; % of control where 0% means no effect; nearly all actives have a fitted effect of over 65% in size
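Galactose-induced alpha-syn yeast (OD600=0.02, raffinose-pregrown) + pinned cpd, 24 hr, 30 deg C; growth by BacTiter-Glo luminescence. Growth restoration scores as activation.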
The depositor's hits bear a star; i = inactive; ? = inconclusive; . = no result given; [ ] = dose if it differs, or a comment. Unless noted, calls follow the shape of the dose curve; as a rule, active = well fitted curve in the direction sought with a large enough effect; inconclusive = small, poorly fitted or top-dose-only effect, or another doubt; inactive = no such curve, though single readings can be large; an effect the other way counts as inactive or inconclusive.

SMILES | TDP-43 yeast inh | Abeta rescue | FUS yeast rescue | pAkt inh | aSyn yeast inh
Cc1ccc(CN=c2c([N+](=O)[O-])nn(-c3ccc(Cl)cc3)n2O)cc1 | 11.2µM* | ? | i | i | 12.6%
COc1ccccc1C/C(N)=N/OC(=O)COc1ccccc1C | 14.5% | i | i | i | -10.7%
CS(=O)(=O)n1nc(-c2ccco2)nc1NCc1ccccc1Cl | 15.0% | i | i | . | .
CC(=O)N1CCc2cc(CNS(=O)(=O)c3ccc(C(C)(C)C)cc3)ccc21 | 29.4% | i | ? | . | .
CC(/C=C/c1ccco1)=N/NC(=O)c1ccccc1Cl | -7.3% | i | ? | i | 3.8%
COc1cc(C#Cc2c(-c3cncn3C)n(C)c3ccc(-c4cnc(OC)nc4)cc23)cc(OC)c1 | 11.2µM* | i | i | i | 14.1%
O=C1CCSC2(C(=O)N(Cc3ccccc3)c3ccccc32)N1c1ccccc1 (configuration not stated) | ? | i | ? | . | .
O=C(N[C@@H]1C/C=C\C[C@H](CC(=O)N(CCO)Cc2ccccc2)C(=O)N[C@@H](Cc2c[nH]c3ccccc23)COC1=O)OCC1c2ccccc2-c2ccccc21 | 24.3% | i | ? | i | 2.3%
Cc1cccc(-n2nnc(C(=O)NCc3ccc4c(c3)OCO4)c2N)c1 | 17.8µM* | i | i | i | 9.8%
O=Cc1ccc(-c2ccc([N+](=O)[O-])cc2Cl)o1 | 11.2µM* | i | i | i | 1.0%
CC(=O)/C(CN1CCCCC1)=N\O | -11.4% | i | i | i | 3.6%
O=[N+]([O-])c1ccc(OCc2cnc(Cl)s2)c([N+](=O)[O-])c1 | 11.2µM* | i | i | i | 3.0%
CC(=O)c1ccc(NC(=O)c2nc(-c3ccccc3)n(-c3ccccc3Cl)n2)cc1 | 14.1µM* | i | ? | . | .
CCOc1ccccc1N=C1SCC(C)N1C(=O)C1CCN(c2ncnc3sc(C)c(C)c23)CC1 (configuration not stated) | 20µM* | i | i | i | 5.6%
Cc1ccc(NC(=O)c2c(C)nn(-c3ccccc3)c2Cl)cc1 | 12.6µM* | i | i | i | 0.7%
CC(C)n1c(SCC(=O)Nc2ccc(F)cc2)nc2c(oc3ccccc32)c1=O | 20µM* | i | i | . | .
O=C(C1CCC(Cn2c(=O)c3sccc3n(Cc3ccccc3)c2=O)CC1)N1CCCCC1 (configuration not stated) | -15.8% | i | i | . | .
COCc1cccc(C2=CC(=O)C[C@H](c3ccc(OC)cc3)C2)c1 | 14.1µM* | i | i | i | 4.9%
O=[N+]([O-])c1ccc(Sc2ccncn2)c([N+](=O)[O-])c1 | 35.5µM* | i | i | i | 2.3%
O=C(COCc1cc(-c2ccco2)on1)Nc1cccc(Cl)c1Cl | ? | i | i | . | .
O=C(NNc1nc2cc3c(cc2s1)OCO3)c1cccc(F)c1 | 5.62µM* | i | i | i | 9.0%
O=C(O)c1ccc(/C=C2\COc3ccccc3C2=O)cc1 | 11.2µM* | i | i | i | ?
COc1ccccc1NCCC(=O)OCC(=O)NCc1ccco1 | 3.1% | i | i | -106.1%* | 3.9%
O=C(c1ccc2c(c1)OCO2)N1CCN(S(=O)(=O)c2ccc(Br)cc2Cl)CC1 | 17.8µM* | i | i | i | 13.5%
OC[C@@H]1CC[C@@H](Cc2ccc(-c3ccccc3)cc2)O1 | 11.2µM* | i | i | i | 17.8µM*
CCOc1cc(/C=N/Nc2nc3ccccc3[nH]2)cc(Br)c1OCC(=O)N(C)C | 8.0% | i | i | i | 2.6%
Brc1ccc(Oc2nnnn2-c2ccccc2)cc1 | 15.8µM* | i | i | i | -0.9%
COC(=O)c1sccc1NC(=O)Nc1ccc(OC)c(OC)c1 | 16.4% | i | i | i | -0.1%
Cc1ccc(-c2cc(C(=O)Oc3ccc(C#N)cc3)no2)cc1 | 11.5% | i | i | . | .
Cc1ccc(CNC(=O)c2cccc(-n3cnc4cccnc43)c2)cc1 | ? | i | i | . | .
